PNC assembly inh = perinucleolar compartment assembly inhibition; 140,000 compounds, 3.1% hits; activity change (PNC), negative = inhibition, % at 10 µM; PC3M PTB-GFP, PNC prevalence imaging, 16 h; active compounds read low;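 active = readout at or below -70, meaning at least 70% loss of cells showing the perinucleolar compartment, a nuclear body marking cancer cells; inconclusive = readout between -30 and a set limit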;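 note: plate controls were DMSO wells for no effect and camptothecin positive control wells for full effect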
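PC3M cells stably expressing PTB-GFP, 750–1000 cells/well, treated 16 h at 37 °C with compound (23 nl of library stock), in duplicate. After paraformaldehyde fixation and Hoechst stain, imaged at 20x; PNC prevalence scored by image analysis.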
ALDH1A1 block = blocks purified human ALDH1A1 activity; P00352; Purified ALDH1A1, NADH fluorescence, propionaldehyde substrate; Potency, µM (highest dose often 75.3 µM), without a hit: at the highest dose activity, negative = inhibition, hits mostly inhibitors; 220,000 compounds, 7.3% hits; active = well fitted inhibition curve with a large enough effect, not every such curve was filed as active; inconclusive = small, poorly fitted or top-dose-only effect, or another doubt; inactive = no such curve, though single readings can be large or run the other way;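 note: potency is the fitted concentration of half-maximal effect; plate controls were no enzyme wells and a reference inhibitor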
GLA inh pH 4.5 = alpha-galactosidase A (human) inhibition, pH 4.5 | P06280 | purified enzyme, 4-MU-alpha-Gal fluorescence, pH 4.5 | activity change, negative = inhibition, % at 105 µM | 230,000 tested, under 10 active | AID 1467;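 note: 0% = full activity with enzyme and -100% = basal without enzyme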
Target sequence (P06280 whole entry, looked up): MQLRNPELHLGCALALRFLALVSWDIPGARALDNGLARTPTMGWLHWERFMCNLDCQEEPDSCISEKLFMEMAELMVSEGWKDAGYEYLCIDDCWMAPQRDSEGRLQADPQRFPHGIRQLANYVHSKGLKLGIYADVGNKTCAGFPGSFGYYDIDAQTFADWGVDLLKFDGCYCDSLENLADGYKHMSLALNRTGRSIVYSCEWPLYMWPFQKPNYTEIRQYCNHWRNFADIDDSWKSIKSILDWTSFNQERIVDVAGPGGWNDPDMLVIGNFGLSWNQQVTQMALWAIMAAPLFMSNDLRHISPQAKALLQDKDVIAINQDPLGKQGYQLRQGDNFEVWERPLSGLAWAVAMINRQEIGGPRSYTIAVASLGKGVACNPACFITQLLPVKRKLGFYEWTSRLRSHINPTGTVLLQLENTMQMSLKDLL
ALOX12 inhib = inhibitors of human 12-lipoxygenase (ALOX12). P18054. purified 12-hLO, xylenol orange hydroperoxide absorbance. Potency, µM (titrated, usually from 57.1 µM), for inactives: top-dose activity change, negative = inhibition, hits mostly inhibitors. 150,000 compounds, 0.12% hits; note: potency is the fitted concentration of half-maximal effect; nearly all actives have a fitted effect of over 55% in size
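Lipoxygenase turnover measured by absorbance at 573 and 405 nm after Fe-XO development. Human 12hLO 150 nM, arachidonate 40 uM, pH 7.0 Hepes buffer with detergent; 15 min compound preincubation, 30 min reaction.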
HPGD block = blocks human HPGD enzyme activity. 150,000 compounds, 4.3% hits. purified HPGD, NADH fluorescence kinetic, PGE2 substrate. Potency, µM, without a hit: at the top dose activity change, negative = inhibition, usual class: inhibitors. AID 894. P15428; active = well fitted inhibition curve with a large enough effect, not every such curve was filed as active; inconclusive = small, poorly fitted or top-dose-only effect, or another doubt; inactive = no such curve, though single readings can be large or run the other way; note: potency is the fitted concentration of half-maximal effect
Target sequence (P15428 whole entry, looked up): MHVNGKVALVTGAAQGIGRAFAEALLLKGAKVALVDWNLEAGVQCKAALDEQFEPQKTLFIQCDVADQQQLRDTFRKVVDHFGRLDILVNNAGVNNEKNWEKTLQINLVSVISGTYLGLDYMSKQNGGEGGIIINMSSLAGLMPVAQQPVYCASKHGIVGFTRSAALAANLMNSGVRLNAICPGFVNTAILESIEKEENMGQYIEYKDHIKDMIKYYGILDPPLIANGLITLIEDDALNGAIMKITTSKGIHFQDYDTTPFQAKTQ
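NADH formation kinetics: reaction with 30 uM PGE2 and 1 mM NAD+ (final), 20 nM enzyme, Tris-HCl pH 8 with Tween 20, after 15 min compound preincubation at room temperature. Fluorescence change, last versus first of five reads.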
GLA spleen mod = inhibitors or activators of human alpha-galactosidase in spleen homogenate | 240,000 compounds, 0.008% hits | human spleen homogenate, 4MU-alpha-Gal fluorescence, 40 min | Potency, µM (highest dose often 80 µM), inactives show at the top dose activity change, negative = inhibition, most hits filed as inhibitors | AID 2107;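 note: potency is the fitted concentration of half-maximal effect; 0% = enzyme with vehicle and -100% = no enzyme basal signal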
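qHTS titration in buffer at pH 5.0. Alpha-galactosidase activity in spleen homogenate was measured via 4-methylumbelliferone release from 1 mM fluorogenic substrate after 40 min at 37C and a pH 10 stop. AC50 came from Hill fits of control-normalized data.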
An asterisk follows results filed as active; ? = inconclusive; / = no result given; [ ] = dose if it differs, or a comment. In the library only some 10% were active in any assay of this set; here they are far more common. Unless noted, calls come from the whole dose curve; as a rule, active = well fitted curve in the direction sought with a large enough effect; inconclusive = small, poorly fitted or top-dose-only effect, or another doubt; inactive = no such curve, though single readings can be large; an effect the other way counts as inactive or inconclusive. Unless noted, % is set by controls: 0 for no effect and ±100 for the full control effect.

SMILES | PNC assembly inh | ALDH1A1 block | GLA inh pH 4.5 | ALOX12 inhib | HPGD block | GLA spleen mod
O=C(CN1CCOCCOCCN(CC(=O)Nc2ccccc2)CCOCC1)Nc1ccccc1 | 8.6 | 22.4µM* | 4.7 | 4.0% | / | 0.8%
c1ccc(-c2nn3c(-c4ccccc4)nnc3s2)cc1 | -17.5 | 5.0% | 6.8 | -2.0% | -21.7% | -8.7%
COc1ccc(NC(=O)CSc2nc3ccccc3c(=O)n2CCNC(C)=O)cc1 | 14.1 | ? | 2.0 | -3.1% | -0.5% | -6.4%
C=CCSc1nnc(NC(=O)c2cccc(S(=O)(=O)N3CCOCC3)c2)s1 | -27.8 | ? | -6.5 | 0.9% | 3.55µM* | -0.9%
Cc1nn(-c2ccccc2)c(C)c1NC(=O)COc1ccc(Br)cc1Cl | 13.2 | ? | -7.4 | -2.9% | / | 5.8%
CN1CCN(C2=C(Cl)C(=O)N(CCc3ccccc3)C2=O)CC1 | 1.6 | ? | 2.2 | -1.0% | -11.8% | 0.0%
Cc1ccc(/C=N/NC(=O)NC2CCCCC2)o1 | / | 3.55µM* | 3.5 | / | / | -21.4%
CC(C)=CCC/C(C)=C/CO/N=C1/[C@H]2O[C@@H]2[C@@H](O)[C@H]2[C@H]1CCn1c(=O)n(Cc3cc4c(cc3Cl)OCO4)c(=O)n12 | / | 18.4%[13.5 µM] | / | / | / | -7.3%[17.5 µM]
Cc1nc2sccn2c1P(c1c(C)nc2sccn12)c1c(C)nc2sccn12 | -80.4* | 9.6% | 1.0 | ? | 3.7% | -1.9%
CC(C)CC(=O)NC(=S)Nc1ccc(NC(=O)c2ccco2)cc1 | 7.6 | -6.9% | -6.1 | -2.0% | 14.1µM* | 4.2%
O=C(NCc1ccccc1)c1ccc(S(=O)(=O)C(F)F)cc1 | 28.1 | -7.2% | -0.4 | -1.3% | -10.2% | -10.4%
CC1CCc2nc(NC(=O)C3CCCO3)sc2C1 (stereo not given) | ? | 20µM* | 5.1 | -7.2% | -20.7% | 11.3%
CC1=NOC(=O)/C1=C\c1ccc(-c2ccccc2Br)o1 | / | 17.8µM* | 4.8 | / | / | 0.2%
CSc1nnc(-c2cc(Br)ccc2N=Cc2c(C)[nH]n(-c3ccccc3)c2=O)c(=O)[nH]1 | / | 18.9µM* | -0.1 | / | / | -1.6%
COc1ccc(-c2nc3cnc(Nc4cccc(OC)c4)nc3n(Cc3cccs3)c2=O)cc1 | / | ? | / | / | / | 5.5%
O=C(CSc1ccc2ccccc2c1)NCc1cccs1 | -21.7 | ? | 4.9 | -3.9% | 7.94µM* | -3.7%
O=C(C/C=N/OCc1ccc(F)cc1Cl)c1cnc(-c2ccccc2)s1 | -21.2 | -7.1% | 6.3 | 2.9% | -10.2% | -5.3%
CC1SC(c2ccc(Cl)cc2Cl)NC1=O (stereo not given) | 25.2 | 9.7% | 4.2 | -5.2% | -1.8% | -2.4%
O=S1(=O)CCC(NC(=S)N2CCOCC2)C1 (stereo not given) | -101.7* | -2.9% | 7.3 | -2.4% | -6.8% | 7.4%
CC1=CC(=O)C2=C(C)CC[C@H]3[C@H](C)C(=O)O[C@@H]3C12 (stereo not given in full) | / | / | / | / | / | 4.6%
COC(=O)c1ccc(C)c(-n2c(C)cc(C=O)c2C)c1 | -24.0 | 1.78µM* | 2.9 | -1.6% | -21.1% | -5.4%
COc1ccc(N=C2S/C(=C\c3cc(C)n(C)c3C)C(=O)N2C)cc1 | 16.5 | ? | -8.8 | -14.3% | -6.2% | -7.9%
CS(=O)(=O)N(CC(=O)N/N=C/c1cccs1)c1cccc(Cl)c1Cl | 9.6 | 4.5% | -9.3 | -2.1% | -10.0% | -5.6%
COc1cc2[nH]c(=S)n(CCN3CCOCC3)c(=O)c2cc1OC | -1.8 | -15.1% | 0.0 | 1.8% | -21.0% | 4.6%
COC/C=C/C1=CC2=CC(=O)C(C)(OC(=O)c3cnc4ccccc4n3)C(=O)C2=CN1Cc1ccc2c(c1)OCO2 (stereo not given) | / | ? | -6.7 | -6.3%[11.4 µM] | -3.1% | 0.6%[17.5 µM]
SMILES | PNC assembly inh | ALDH1A1 block | GLA inh pH 4.5 | ALOX12 inhib | HPGD block | GLA spleen mod
COC(=O)NC1CCC(NC(=O)OC)CC1 (stereo not given) | ? | 8.4% | -4.0 | 5.1% | 7.4% | -2.3%
CC1S/C(=N/N=C/c2ccco2)N(Cc2ccccc2)C1=O (stereo not given) | / | 10µM* | -2.1 | / | / | 4.5%
O=C(/C=C/c1cccc(Cl)c1)NCc1cccs1 | 13.1 | -3.1% | -3.0 | -1.4% | 31.6µM* | 9.8%
Cc1ccc(S(=O)(=O)N(C)CC(=O)N2CCCC2)cc1 | 1.1 | 3.55µM* | -12.4 | -0.9% | -12.7% | -4.0%
CN(C)c1ccc(C=NCC2(O)CCOC(C)(C)C2)cc1 (stereo not given) | 25.5 | 0.447µM* | 2.3 | 2.1% | -12.9% | 4.3%
CCCCCCC(=O)N(O)C1CC(=O)N(c2ccc(Cl)cc2)C1=O (stereo not given) | / | / | 8.5 | / | / | 1.1%
COC/C=C/C1=CC2=CC(=O)C(C)(OC(=O)c3cnc4ccccc4n3)C(=O)C2=CN1c1cccc(C#N)c1 (stereo not given) | / | -8.7%[13.5 µM] | -8.0 | -5.8%[11.4 µM] | -3.7% | -2.5%[17.5 µM]
COc1cc(S(=O)(=O)N2CCN(C)CC2)c(OC)cc1Cl | 30.7 | -5.2% | -10.6 | 0.4% | -7.3% | 4.8%
Cc1cc(C)c2cc(CN(CCO)Cc3nnnn3Cc3ccccc3)c(=O)[nH]c2c1 | -2.8 | 5.01µM* | 5.6 | -5.5% | -3.3% | -0.1%
COCCn1c(=O)c(-c2ccc(OC)cc2)nc2cnc(Nc3ccccc3)nc21 | / | 5.0% | / | -0.2% | -1.9% | 0.2%
CCOC(=O)CSc1nsc(SCC(=O)OCC)c1C#N | -100.0* | 6.7% | 1.9 | -7.6% | -24.1% | 1.2%
COc1ccc(OC)c(-n2c(CNC3CCN(Cc4ccccc4)CC3)nc3ccccc3c2=O)c1 | 0.4 | 3.7% | -2.5 | 10.9% | -0.3% | 4.1%
COC(=O)C1(C(=O)OC)CC2=CCC3C(=O)N(c4ccccc4)C(=O)C3C2Cc2ccccc2[C@@H]1C[N+](=O)[O-] (stereo not given in full) | / | -12.6% | -6.4 | 0.5% | -2.5% | -8.3%
Cc1cc(F)ccc1NCC(=O)Nc1ccccc1Br | 2.7 | 28.2µM* | 0.6 | 2.5% | / | 7.3%
COc1cccc(CN(Cc2cccnc2)S(=O)(=O)c2ccc(-n3cnnn3)c(C)c2)c1 | 35.2 | 25.1µM* | -1.5 | 0.7% | -17.5% | 3.1%
COCC(=O)Oc1c(Sc2ccccc2[N+](=O)[O-])c(C)nn1C(C)(C)C | / | 8.91µM* | 3.5 | / | / | -12.7%
CCCCC/C=C\C/C=C\C/C=C\CCCCCCC(=O)O | / | -8.6% | -3.5 | 4.7% | -12.6% | -15.8%
COc1cccc2sc(Nc3nc(-c4ccncc4)cs3)nc12 | / | 1.5% | -2.7 | / | / | -15.8%
Cc1ccc2cc(C#N)c(N3CCN(C)CC3)nc2c1 | -23.0 | -8.8% | 2.7 | 5.2% | -13.2% | 0.6%
CCCCN=C1NN=C(c2ccc(C)c(C)c2)CS1 | / | 20µM* | -12.5 | / | / | -3.1%
COc1cc(NC(=O)c2ccc(Cl)cc2Cl)ccc1NC(=O)c1cccs1 | / | / | 2.8 | / | / | -1.6%
c1ccc2c(c1)OCC(c1csc3ncnc(N4CCOCC4)c13)O2 (stereo not given) | -20.9 | -1.1% | -6.8 | -4.9% | -4.9% | 5.8%
Cc1ccc(-n2c(C)cc(C(=O)CN3CCCCC3)c2C)cc1 | ? | -24.2% | 3.9 | -2.2% | 12.6µM* | 1.3%

Assay outcomes from PubChem.
